Most compounds without a hit are left out; they make up all but 3.5% or so of the library.
Pf apPOL inh: Pf-apPOL DNA polymerase inhibition; Recombinant Pf-apPOL, molecular beacon fluorescence, 1.5 h; inhibition, % at 10 µM; 210,000 compounds, 0.25% hits
mHTT-CaM PPI inh: disrupts binding of mutant huntingtin to calmodulin; AlphaScreen His-mHTT/GST-CaM binding, luminescence; 190,000 compounds, 3.6% hits; AID 1671202; inhibition, % at 15 µM;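 note: 0% = both proteins with DMSO and 100% = one protein alone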
* = called active by the depositor; / = not tested or not shown. Cut-off read from the data, not from the text of the source: active = inhibition above about 50%; inactive = the rest.

SMILES	Pf apPOL inh	mHTT-CaM PPI inh
O=c1c2ccccc2nc2c3ccccc3c(NCc3cccnc3)nn12	-11	80*
O=C1Nc2ccc(Br)cc2/C1=C/c1ccc(Cl)cc1Cl	-6	52*
O=C(NCCc1c[nH]c2ccccc12)C(c1ccccc1)n1cccc1 (stereo not given)	2	96*
CCOc1ccc(/C=C2/C(=O)ON=C2C)cc1Br	0	48
Cc1cc(C)c(S(=O)(=O)Nc2ncccn2)c(C)c1	-5	2
NNc1nc(Nc2ccccc2)nc(N2CCCC2)n1	-6	81*
O=C1Nc2cc(C(=O)N3CCN(Cc4ccccc4)CC3)ccc2N2CCCCC12 (stereo not given)	3	10
COc1cccc2cc(-c3nc4ccccc4[nH]3)c(=Nc3ccc(C(N)=O)cc3)oc12	0	-1
Cc1ccc(OC(=O)OCC(C)C)c(Br)c1	4	-18
O=C(Nc1cccc(OC(=O)N(c2ccccc2)c2ccccc2)c1)N1CCOCC1	-1	39
CC(C)Cn1cc2c3c(cccc31)CN(C(=O)c1ccccn1)CC2	-5	88*
Cc1ccccc1N=Cc1c(C)[nH]n(-c2cccc(Cl)c2)c1=O	3	26
CCn1ccc2sc(C)c(C(=O)N3CCCC(C)C3)c2c1=O (stereo not given)	-1	-3
O=C1CC(c2ccccc2)CC2=C1C(c1ccc(Br)cc1)Nc1ccccc1N2 (stereo not given)	0	79*
CCN(CC)c1ccc(C2N(C(=O)c3ccccc3)CCN2S(=O)(=O)c2ccccc2)cc1 (stereo not given)	2	37
COCCN=C1Nc2ccccc2CNC12CCN(C(=O)c1cccc(Cl)c1)C2 (stereo not given)	-1	22
CCc1onc(C)c1C1CCCN1C(=O)c1cccc(C(F)(F)F)c1 (stereo not given)	-1	2
O=S(=O)(NCc1ccco1)c1ccc2[nH]c3c(c2c1)CCCCC3	-4	87*
COc1ccc(C(Nc2cc(C)ccn2)c2ccc3ccc(C)nc3c2O)cc1OC (stereo not given)	-55	96*
Cn1c(=O)[nH]c(=O)c2[nH]c(NCc3ccco3)nc21	0	-1
COc1ccc(CCN2C(=S)NC3c4cc([N+](=O)[O-])ccc4OC2(C)C3C)cc1OC (stereo not given)	0	61*
Cc1ccc2c(c1)NC1(CCN(C(=O)CSCc3ccc(F)cc3)CC1)c1cccn1-2	-7	100*
Cc1ccc(NCC(O)Cn2c(C)c(C)c3ccccc32)c(C)c1 (stereo not given)	-8	82*
COc1cccc(-c2nc(-c3ccsc3)c(-c3ccccc3)[nH]2)c1OC	-5	44
CC(C)C(=O)Nc1ccc2oc3ccccc3c2c1	-3	1
SMILES	Pf apPOL inh	mHTT-CaM PPI inh
O=C(c1ccc(F)cc1)N1CCC(CCOc2ccc(F)cc2)CC1	-1	-3
Cc1cc(C)nc(NS(=O)(=O)c2ccc(NC(=O)COc3c(C)ccc(C)c3C)cc2)n1	-8	44
Cn1cc(CN2CCC(C(=O)NCCCN3CCCC3)CC2)c2cc(Cl)ccc21	-1	55*
O=C(CSc1nccn1-c1cccc(Cl)c1)Nc1ccccc1F	4	32
C=CCn1c(SCC(=O)c2ccc(F)cc2)nnc1-c1cccs1	-8	0
Oc1ccc2c(c1)c(-c1ccccc1)nn2-c1ccccc1	-3	55*
CNC(=O)c1c[nH]c2ccc(S(=O)(=O)Nc3cccc(C(F)(F)F)c3)cc2c1=O	-3	6
O=C(NCc1cccc(F)c1)C1CCN(c2nn3c(=O)c4c(nc3s2)CCCC4)CC1	9	10
Cc1cccc(OCC(=O)NCCc2ccccc2)c1C	-5	-8
CCOC(=O)C1=C(Nc2ccc(OC(C)=O)cc2)C(=O)N(C(C)(C)C)C1	8	/
Cc1ccc(-n2nc3c(c2NC(=O)c2ccc([N+](=O)[O-])cc2)CSC3)c(C)c1	-5	50*
Fc1ccc(N2COc3cc4c(cc3C2)OCO4)cc1	-6	9
COC(=O)c1sc(-c2cccs2)cc1NS(=O)(=O)c1cc(Cl)sc1Cl	-21	/
Cc1ccc(NC(NC(=O)c2cccs2)C(=O)c2ccccc2)cc1 (stereo not given)	-3	38
Clc1ccc(-c2csc(Nc3ccc(Oc4ccccc4)cc3)n2)cc1	1	52*
O=C(NCc1ccc(Cl)cc1)c1cc2n(n1)C(C(F)(F)F)CC(c1ccccc1)N2 (stereo not given)	-4	16
O=C(Nc1ccccc1)N1CCc2c(nc3cc(-c4ccccc4Cl)[nH]n3c2=O)C1	0	43
Cn1nnnc1SCC(=O)NCCn1nc(-c2ccc(F)cc2)ccc1=O	-4	-13
Cc1nc(-c2cccs2)c(CCC(=O)N2CCN(C(=O)c3ccco3)CC2)s1	9	10
CCc1nc(-c2cccnc2N2CCCC(C(=O)NCc3cccc(F)c3)C2)no1 (stereo not given)	-1	28
CN(C)c1ccc(C2C(C#N)=C(N)N(c3ccc(Br)cc3)C3=C2C(=O)CCC3)cc1 (stereo not given)	-1	100*
Cn1c(=O)c2c(nc(Br)n2CC(=O)c2ccc(Cl)cc2)n(C)c1=O	9	4
COc1cc(CN2CCc3nc(Nc4ccc(F)cc4)ncc3C2)ccc1OC(C)C	-5	95*
Nc1c(C(=O)Nc2ccc(Cl)cc2Cl)sc2[nH]c(=O)c(C(=O)O)cc12	6	7
Cn1nc(-c2nc(C3CC3)no2)c2c1CCN(C(=O)Nc1ccccc1)C2	0	12
SMILES	Pf apPOL inh	mHTT-CaM PPI inh
CC1(C)CC(=O)C2=C(C1)N=C1c3ccccc3C(=O)C1C2c1cc([N+](=O)[O-])ccc1O (stereo not given)	-6	53*
CN(C)c1cccc(C(=O)N2CCC(CCOCc3ccccc3F)CC2)c1	-3	57*
CC1(C)CC(=O)C2=C(C1)N=C1c3ccccc3C(=O)C1C2c1cccc(F)c1 (stereo not given)	-9	10
O=C(c1csc(COc2cccc(F)c2)n1)N1CCCC1	2	3
c1nc(NC2CCCCCCCCCCC2)c2[nH]cnc2n1	3	3
O=C1OC(c2cc([N+](=O)[O-])ccc2Cl)=N/C1=C\c1ccccc1	-6	0
CCCNC(=O)c1cc2c(n1C)CCN(Cc1cccc(C)c1)C2	10	23
Fc1ccc(C2CC(c3ccc(I)cc3)Nc3ncnn32)cc1 (stereo not given)	-4	31
O=C(c1ccsc1)N1CCCN(c2cc(-c3ccc4c(c3)OCO4)[nH]n2)CC1	4	7
Cc1sc2nc(SCC(=O)c3ccc(O)c(O)c3)[nH]c(=O)c2c1C	-1	68*
CC(=O)Nc1nonc1N1C(=N)SCC1=O	/	-9
COc1ccc(OC)c(NC(=O)c2cc(S(=O)(=O)NCc3ccccc3)ccc2F)c1	-8	13
Cc1cc(Cl)ccc1N(CC(=O)Nc1ccc(F)cc1)S(C)(=O)=O	-5	-2
O=C(O)c1cccc(N2N=C(C(F)(F)F)/C(=C/c3ccc(-c4ccccc4[N+](=O)[O-])o3)C2=O)c1	4	37
Cn1cccc1/C=C1\CCC/C(=C\c2cccn2C)C1=O	-3	79*
Cc1ccc(Nc2nccc(C3CCCN(C(=O)C(C)(C)C)C3)n2)cc1 (stereo not given)	-3	39
Oc1ccc(N=Cc2ccc(OCc3ccccc3)cc2)cc1	0	35
O=C(Nc1cccc(-c2nc3ncccc3o2)c1)C(c1ccccc1)c1ccccc1	1	5
CCOc1cc(/C=C2\C(=O)ON=C2C)cc(Cl)c1OCc1cccc(F)c1	-2	87*
COc1cc(-c2cc3ccccn3c2)cc(OC)c1OC	0	61*
COc1ccc(CCNC(=O)c2ccc3[nH]c4c(c3c2)CN(C(C)=O)CC4)cc1OC	-8	46
COc1ccc(Cl)cc1NC(=O)C(Cc1ccccc1)N1C(=O)C2C3C=CC(C3)C2C1=O (stereo not given)	-2	51*
CCN(CC)CCNC1CCCc2c1[nH]c1ccc(C)cc21 (stereo not given)	-2	19
Cc1ccc2[nH]c3c(c2c1)CCCC3NCCCOc1ccccc1 (stereo not given)	9	100*

Assay outcomes deposited in PubChem by University of Kansas High Throughput Screening Laboratory.
